Measurements as given in PubChem BioAssay AID1159580 (chemical genetic matrix, 2015).
The campaign covered roughly 5,500 compounds. About 2,000 (36%) were called active. About 18% were inconclusive and are not listed. Cut-off read from the data, not from the text of the source: active = normalized growth mostly below about 0.91 (no sharp cut-off); inconclusive = no clear call, values can overlap the other calls; inactive = mostly above about 0.92. The list shows a part of the results.

Assay: chemical genetic growth profiling, strain panel (AID 1159580);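 note: tested at 20 µM; growth read once vehicle control cultures reached saturation at 30 °C; 1 = growth at the plate median or of vehicle wells; lower values mean less growth of the strain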
Settings: growth OD

Measured: normalized growth

COc1ccc(C(CN(C)C)C2(O)CCCCC2)cc1 (stereo unspecified)
inactive: S. cerevisiae deletion strains, locus YKL009W, strain mrt4, active compounds read low 0.978 | S. cerevisiae deletion strains, locus YKL068W, active compounds read low 0.996 | S. cerevisiae deletion strains, locus YKL085W, strain MDH1 (second series), active compounds read low 0.994 | S. cerevisiae deletion strains, locus YKL085W, strain MDH1, active compounds read low 0.994 | S. cerevisiae deletion strains, locus YKL160W, strain elf1, active compounds read low 0.97 | S. cerevisiae deletion strains, locus YKL190W, strain CNB1, active compounds read low 1 | S. cerevisiae deletion strains, locus YKR001C, strain vps1, active compounds read low 0.977 | S. cerevisiae deletion strains, locus YKR026C, strain gcn3, active compounds read low 0.994 | S. cerevisiae deletion strains, locus YKR091W, strain srl3, active compounds read low 0.969 | S. cerevisiae deletion strains, locus YLL001W, strain dnm1, active compounds read low 0.981 | S. cerevisiae deletion strains, locus YLL026W, active compounds read low 0.997 | S. cerevisiae deletion strains, locus YLL041C, strain sdh2, active compounds read low 0.979 | S. cerevisiae deletion strains, locus YLR027C, strain aat2, active compounds read low 0.989 | S. cerevisiae deletion strains, locus YLR039C, strain RIC1, active compounds read low 1.05 | S. cerevisiae deletion strains, locus YLR058C, strain SHM2, active compounds read low 1.01 | S. cerevisiae deletion strains, locus YLR102C, strain apc9, active compounds read low 0.989 | S. cerevisiae deletion strains, locus YLR113W, strain HOG1, active compounds read low 1.04 | S. cerevisiae deletion strains, locus YLR221C, strain rsa3, active compounds read low 1.01 | S. cerevisiae deletion strains, locus YLR258W, strain gsy2, active compounds read low 0.978 | S. cerevisiae deletion strains, locus YLR262C, strain YPT6 (second series), active compounds read low 0.966 | S. cerevisiae deletion strains, locus YLR262C, strain YPT6, active compounds read low 1.03 | S. cerevisiae deletion strains, locus YLR268W, strain sec22, active compounds read low 0.981 | S. cerevisiae deletion strains, locus YLR320W, strain mms22, active compounds read low 1.02 | S. cerevisiae deletion strains, locus YLR330W, strain CHS5, active compounds read low 1.01 | S. cerevisiae deletion strains, locus YLR342W, strain FKS1 (second series), active compounds read low 1.03 | S. cerevisiae deletion strains, locus YLR342W, strain FKS1, active compounds read low 0.976 | S. cerevisiae deletion strains, locus YLR357W, strain rsc2, active compounds read low 0.936 | S. cerevisiae deletion strains, locus YLR370C, strain arc18, active compounds read low 0.989 | S. cerevisiae deletion strains, locus YLR371W, strain rom2, active compounds read low 0.985 | S. cerevisiae deletion strains, locus YLR384C, strain iki3, active compounds read low 0.996 | S. cerevisiae deletion strains, locus YLR418C, strain cdc73, active compounds read low 0.96 | S. cerevisiae deletion strains, locus YML016C, strain PPZ1, active compounds read low 1.01 | S. cerevisiae deletion strains, locus YML032C, strain rad52, active compounds read low 0.991 | S. cerevisiae deletion strains, locus YML120C, strain ndi1, active compounds read low 1 | S. cerevisiae deletion strains, locus YML124C, strain tub3, active compounds read low 0.989 | S. cerevisiae deletion strains, locus YMR058W, strain fet3, active compounds read low 0.989 | S. cerevisiae deletion strains, locus YMR078C, strain ctf18, active compounds read low 0.993 | S. cerevisiae deletion strains, locus YMR125W, strain sto1, active compounds read low 0.919 | S. cerevisiae deletion strains, locus YMR129W, active compounds read low 0.993 | S. cerevisiae deletion strains, locus YMR205C, strain PFK2, active compounds read low 0.998 | S. cerevisiae deletion strains, locus YMR223W, strain ubp8, active compounds read low 0.99 | S. cerevisiae deletion strains, locus YMR231W, strain pep5, active compounds read low 0.978 | S. cerevisiae deletion strains, locus YMR263W, strain SAP30, active compounds read low 1.01 | S. cerevisiae deletion strains, locus YMR307W, strain GAS1, active compounds read low 1 | S. cerevisiae deletion strains, locus YNL067W, strain RPL9B, active compounds read low 0.991 | S. cerevisiae deletion strains, locus YNL071W, strain lat1, active compounds read low 1 | S. cerevisiae deletion strains, locus YNL128W, strain TEP1, active compounds read low 1.01 | S. cerevisiae deletion strains, locus YNL153C, strain GIM3, active compounds read low 1.01 | S. cerevisiae deletion strains, locus YNL183C, strain NPR1, active compounds read low 0.969 | S. cerevisiae deletion strains, locus YNL209W, strain ssb2, active compounds read low 0.981 | S. cerevisiae deletion strains, locus YNL233W, strain BNI4, active compounds read low 1.02 | S. cerevisiae deletion strains, locus YNL248C, strain rpa49, active compounds read low 0.925 | S. cerevisiae deletion strains, locus YNL250W, strain rad50, active compounds read low 0.993 | S. cerevisiae deletion strains, locus YNL271C, strain bni1, active compounds read low 0.987 | S. cerevisiae deletion strains, locus YNL298W, strain CLA4, active compounds read low 0.991 | S. cerevisiae deletion strains, locus YNL307C, strain MCK1, active compounds read low 0.981 | S. cerevisiae deletion strains, locus YNL322C, strain KRE1 (second series), active compounds read low 0.965 | S. cerevisiae deletion strains, locus YNL322C, strain KRE1, active compounds read low 1.01 | S. cerevisiae deletion strains, locus YNR049C, strain mso1, active compounds read low 0.982 | S. cerevisiae deletion strains, locus YNR052C, strain pop2, active compounds read low 0.998 | S. cerevisiae deletion strains, locus YOL006C, strain TOP1, active compounds read low 1.04 | S. cerevisiae deletion strains, locus YOL012C, strain htz1 0.805 | S. cerevisiae deletion strains, locus YOL147C, strain pex11, active compounds read low 0.984 | S. cerevisiae deletion strains, locus YOR001W, strain rrp6, active compounds read low 1.01 | S. cerevisiae deletion strains, locus YOR061W, strain CKA2, active compounds read low 1.01 | S. cerevisiae deletion strains, locus YOR069W, strain VPS5, active compounds read low 0.995 | S. cerevisiae deletion strains, locus YOR070C, strain gyp1, active compounds read low 0.986 | S. cerevisiae deletion strains, locus YOR080W, strain dia2, active compounds read low 0.973 | S. cerevisiae deletion strains, locus YOR083W, strain WHI5, active compounds read low 0.932 | S. cerevisiae deletion strains, locus YOR106W, strain vam3, active compounds read low 0.967 | S. cerevisiae deletion strains, locus YOR136W, strain idh2, active compounds read low 0.986 | S. cerevisiae deletion strains, locus YOR144C, strain elg1, active compounds read low 0.998 | S. cerevisiae deletion strains, locus YOR184W, strain ser1, active compounds read low 1 | S. cerevisiae deletion strains, locus YOR231W, strain MKK1, active compounds read low 1.01 | S. cerevisiae deletion strains, locus YOR265W, strain rbl2, active compounds read low 0.989 | S. cerevisiae deletion strains, locus YOR270C, strain vph1, active compounds read low 0.945 | S. cerevisiae deletion strains, locus YOR290C, strain snf2, active compounds read low 0.974 | S. cerevisiae deletion strains, locus YOR316C, strain cot1, active compounds read low 0.999 | S. cerevisiae deletion strains, locus YPL051W, strain arl3, active compounds read low 0.994 | S. cerevisiae deletion strains, locus YPL055C, strain LGE1, active compounds read low 1.03 | S. cerevisiae deletion strains, locus YPL078C, strain atp4, active compounds read low 0.969 | S. cerevisiae deletion strains, locus YPL106C, strain sse1, active compounds read low 0.977 | S. cerevisiae deletion strains, locus YPL240C, strain hsp82, active compounds read low 0.996 | S. cerevisiae deletion strains, locus YPL241C, strain CIN2, active compounds read low 1 | S. cerevisiae deletion strains, locus YPL256C, strain CLN2, active compounds read low 0.992 | S. cerevisiae deletion strains, locus YPR119W, strain clb2, active compounds read low 0.993 | S. cerevisiae deletion strains, locus YPR141C, strain kar3, active compounds read low 0.991 | S. cerevisiae deletion strains, locus YPR163C, strain tif3, active compounds read low 0.984 | S. cerevisiae deletion strains, locus YPR167C, strain met16, active compounds read low 0.989 | S. cerevisiae deletion strains, strain wtn01, active compounds read low 0.983 | S. cerevisiae strains, strain wild type, active compounds read low 1
